Test systems include DU-145 prostate; K-562 leukemia; MALME-3M melanoma; MDA-MB-231 breast; RXF 393 renal; SF-268 CNS; SF-295 CNS; SF-539 CNS; UACC-257 melanoma; M14 melanoma; HCT-15 colon; HT29 colon; SNB-75 CNS; SNB-19 CNS; U251 CNS; PC-3 prostate; SK-MEL-5 melanoma; UACC-62 melanoma; LOX IMVI melanoma; SK-MEL-28 melanoma.
Assay in all cases: NCI-60 one-dose screen, 48 h (100 = growth as untreated, 0 = no growth, -100 = all killed)
Conditions in all cases: 10 µM unless noted

This is part of a sample that, as a whole, favours compounds with a hit. Of some 83,000 tested, about 20% had one in any assay.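 Plates (96-well) were seeded with cells, treated with compound at one concentration, and incubated for 48 hours before percent growth was determined.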 Unmarked numbers belong to inactive results. The source made the active and inactive calls. The calls were made as follows: active = growth percent below 10; inactive = the rest.

For the molecule `COc1ccc2[nH]c(C(=O)N3CCN(C(=O)OCc4ccc5c(Br)cc(Br)c(O)c5n4)CC3)cc2c1`, the growth is -97.8% (active) with DU-145 prostate; 2.19% (active) with K-562 leukemia; -95.3% (active) with MALME-3M melanoma; -84.6% (active) in the experiment on MDA-MB-231 breast; -87.9% (active) with RXF 393 renal; -80.2% (active) in the experiment on SF-268 CNS. Besides, the growth is -87.8% (active) in the experiment on SF-295 CNS; -99.8% (active) with SF-539 CNS; -59.1% (active) with UACC-257 melanoma; -77.9% (active) in the experiment with M14 melanoma; -72.2% (active) in the experiment on HCT-15 colon; -68.5% (active) in the experiment with HT29 colon. The growth in the experiment on SNB-75 CNS is -98.5% (active); in the experiment on SNB-19 CNS, -93.1% (active); with U251 CNS, -95.7% (active); with PC-3 prostate, -87.9% (active); in the experiment with SK-MEL-5 melanoma, -99% (active); in the experiment with UACC-62 melanoma, -95.5% (active). Moreover, the values for the growth in the experiment on LOX IMVI melanoma and with SK-MEL-28 melanoma were -91.2% (active) and -98.1% (active), respectively.
As for `CCOC(=O)COc1ccc2c(c1)O/C(=C\c1ccc(O)cc1)C2=O`, the growth in the experiment on DU-145 prostate is 106%; in the experiment with K-562 leukemia it was 106%; with MALME-3M melanoma, 102%; in the experiment on MDA-MB-231 breast, 117%; with RXF 393 renal it was 114%; in the experiment on SF-268 CNS it was 94.2%. In addition, the growth in the experiment with SF-295 CNS was 101%; in the experiment with SF-539 CNS, 102%; in the experiment with UACC-257 melanoma, 105%; in the experiment on M14 melanoma it was 103%; with HCT-15 colon, 101%; with HT29 colon, 108%. Further, the growth was 87.7% with SNB-75 CNS; 102% in the experiment with SNB-19 CNS; 107% with U251 CNS; 112% in the experiment on PC-3 prostate; 102% in the experiment on SK-MEL-5 melanoma; 98.9% in the experiment with UACC-62 melanoma. The growth was 97.9% with LOX IMVI melanoma and 106% in the experiment with SK-MEL-28 melanoma.
With `O=[N+]([O-])c1cc([N+](=O)[O-])c(NN=C(c2ccc(O)cc2)c2ccc(O)cc2)cc1Cl`, the growth with DU-145 prostate is -77.9% (active); in the experiment with K-562 leukemia it was 101%; in the experiment on MALME-3M melanoma it was -51.6% (active); in the experiment on MDA-MB-231 breast, -70.4% (active); in the experiment with RXF 393 renal it was -76.5% (active); in the experiment on SF-268 CNS, -91.8% (active). Besides, the growth with SF-295 CNS was 104%; in the experiment with SF-539 CNS, -51.9% (active); in the experiment on UACC-257 melanoma, -79.9% (active); in the experiment on M14 melanoma, -86.8% (active); in the experiment with HCT-15 colon it was -85.8% (active); with HT29 colon it was -82.6% (active). Besides, the growth is -15.6% (active) in the experiment on SNB-75 CNS; 89.4% in the experiment with SNB-19 CNS; -99.9% (active) in the experiment with U251 CNS; -80.8% (active) in the experiment with PC-3 prostate; 59.5% with SK-MEL-5 melanoma; 18.4% in the experiment with UACC-62 melanoma. In addition, the growth is -94% (active) in the experiment on LOX IMVI melanoma and -90.3% (active) in the experiment with SK-MEL-28 melanoma.
`Cc1ccc(S(=O)(=O)Oc2ccc([N+](=O)[O-])cc2[N+](=O)[O-])cc1`: the growth with DU-145 prostate was 116%; in the experiment with K-562 leukemia, 29%; with MALME-3M melanoma, 63.6%; in the experiment on MDA-MB-231 breast, 94.3%; in the experiment on RXF 393 renal it was 111%; in the experiment with SF-268 CNS it was 96.5%. For the same molecule, the growth was 108% in the experiment on SF-295 CNS; 93.6% with SF-539 CNS; 86.2% in the experiment on UACC-257 melanoma; -8.49% (active) with M14 melanoma; 19% in the experiment with HCT-15 colon; 98.2% in the experiment on HT29 colon. Besides, the growth in the experiment with SNB-75 CNS is 98.9%; with SNB-19 CNS it was 110%; with U251 CNS, 94.4%; in the experiment on PC-3 prostate, 83.6%; in the experiment with SK-MEL-5 melanoma, 76.5%; with UACC-62 melanoma, 82.5%. In addition, the growth is 10.1% in the experiment on LOX IMVI melanoma and 113% with SK-MEL-28 melanoma.
On to `O=C1NC(=O)C(Cc2ccccc2)(Cc2ccccc2)N1`, for which the growth with DU-145 prostate was 111%; in the experiment with K-562 leukemia, 108%; with MALME-3M melanoma, 109%; with MDA-MB-231 breast, 98.4%; in the experiment with RXF 393 renal, 117%; with SF-268 CNS, 95.1%. The growth in the experiment on SF-295 CNS is 94.2%; in the experiment on SF-539 CNS, 102%; in the experiment on UACC-257 melanoma, 105%; with M14 melanoma, 93.9%; in the experiment with HCT-15 colon, 102%; with HT29 colon, 94.1%. Also, the growth with SNB-75 CNS was 85.2%; in the experiment with SNB-19 CNS, 95.2%; with U251 CNS, 101%; in the experiment with PC-3 prostate, 83.2%; in the experiment on SK-MEL-5 melanoma, 94.3%; in the experiment with UACC-62 melanoma it was 97%. Also, the values for the growth with LOX IMVI melanoma and with SK-MEL-28 melanoma were 89.4% and 119%, respectively.
`COc1cc(Cl)cc(-c2nn(C(=O)NS(=O)(=O)c3ccccc3)cc2-c2ccncc2)c1`: the growth with DU-145 prostate is 82.5%; with K-562 leukemia it was 86.3%; in the experiment on MALME-3M melanoma it was 96.4%; in the experiment with MDA-MB-231 breast, 62.6%; in the experiment with RXF 393 renal it was 79.2%; in the experiment on SF-268 CNS it was 81.1%. Further, the growth in the experiment on SF-295 CNS was 97.9%; in the experiment on SF-539 CNS, 48.2%; with UACC-257 melanoma it was 110%; in the experiment with M14 melanoma, 86.4%; in the experiment on HCT-15 colon it was 111%; in the experiment with HT29 colon, 41.1%. Besides, the growth was 3.59% (active) with SNB-75 CNS; 105% with SNB-19 CNS; 81.5% in the experiment on U251 CNS; 91.4% in the experiment with PC-3 prostate; 93.3% in the experiment on SK-MEL-5 melanoma; 82.7% with UACC-62 melanoma. In addition, the growth with LOX IMVI melanoma is 59.1%; in the experiment with SK-MEL-28 melanoma, 98.7%.
Regarding `Cc1ccc(S(=O)(=O)Nc2ccccc2)cc1N`, the growth was 108% with DU-145 prostate; 78.3% in the experiment with K-562 leukemia; 133% in the experiment with MALME-3M melanoma; 83.9% with MDA-MB-231 breast; 94.5% in the experiment with RXF 393 renal; 94.8% with SF-268 CNS. Besides, the growth with SF-295 CNS is 119%; with SF-539 CNS, 106%; with UACC-257 melanoma it was 92.3%; in the experiment with M14 melanoma, 96.2%; in the experiment on HCT-15 colon it was 99.1%; in the experiment on HT29 colon, 107%. The growth in the experiment with SNB-75 CNS is 95%; with SNB-19 CNS, 108%; in the experiment on U251 CNS, 101%; in the experiment with PC-3 prostate it was 89.5%; in the experiment on SK-MEL-5 melanoma it was 88.5%; with UACC-62 melanoma, 90.8%. Further, the figures for the growth with LOX IMVI melanoma and in the experiment on SK-MEL-28 melanoma were 91.3% and 100%, respectively.
